{
  "source": "PubChem BioAssay (NCI)",
  "note": "This is part of a sample that, as a whole, favours compounds with a hit. Of some 83,000 tested, about 20% had one in any assay.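 Each cell line was grown in a 96-well plate and treated with one concentration of compound for 48 hours. Values below 10 were considered active.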 A number with no mark means an inactive call. Calls of active or inactive are those of the source.",
  "data": [
    {"tested_on": "RXF 393 renal", "assay": "NCI-60 one-dose screen, 48 h (100 = growth as untreated, 0 = no growth, -100 = all killed)", "conditions": "10 µM unless noted", "values": [
      {"smiles": "CC(c1ccc(-n2cccn2)cc1)c1cnc(N2CCc3ccc(C(N)=O)cc3C2)s1", "note": "(stereo not drawn)", "growth": "82.2%"},
      {"smiles": "COc1cc2c(cc1OC)-c1ccc3cc4c(cc3c1N(CCCN1CCCCC1)C2)OCO4", "growth": "43.8%"},
      {"smiles": "C[C@@H](C[C@H](CCOCc1cccnc1)c1ccccc1)c1cc2ccccc2o1", "growth": "92.8%"},
      {"smiles": "N#Cc1c(N)n2c(nc1=Nc1ccc([N+](=O)[O-])cc1)sc1cc(Cl)ccc12", "growth": "114%"},
      {"smiles": "C=C1C(=O)O[C@H]2[C@H]1CC/C(C(=O)NCCCCCCCCNC(=O)/C1=C/CC[C@@]3(C)O[C@H]3[C@H]3OC(=O)C(=C)[C@@H]3CC1)=C\\CC[C@@]1(C)O[C@@H]21", "growth": "43.1%"},
      {"smiles": "O=C(NCCOCCOCCOCCNC(=O)c1cc2c(o1)C(=O)c1ccccc1C2=O)NC12CC3CC(CC(C3)C1)C2", "growth": "-52.9% (active)"},
      {"smiles": "CCOc1ccc2nc(-c3cccc(OCC(=O)NC(C)C)c3)nc(Nc3ccc(-c4cn[nH]c4)cc3)c2c1", "growth": "-43.7% (active)"},
      {"smiles": "CSc1ncc(C)c(Nc2ccc(Cl)cc2)n1", "growth": "114%"},
      {"smiles": "O=C1CCC(N2C(=O)c3cccc(NCCCC4CCN(CCNC(=O)c5cc6c(o5)C(=O)c5ccccc5C6=O)CC4)c3C2=O)C(=O)N1", "note": "(stereo not drawn)", "growth": "-52.9% (active)"},
      {"smiles": "CCOC(=O)C1C(=O)C=C(c2cnccn2)CC1c1ccc(OC)c(OC)c1", "note": "(stereo not drawn)", "growth": "114%"},
      {"smiles": "OC(CBr)c1ccnc2ccccc12", "note": "(stereo not drawn)", "growth": "107%"},
      {"smiles": "O=C1N(c2ccccc2)C(=S)N[C@]12[C@H](c1ccccc1)C1CCCN1[C@]21C(=O)NC2C=CC(Cl)=C[C@H]21", "note": "(stereo partly drawn)", "growth": "100%"},
      {"smiles": "CC(C)n1nc(C#Cc2cccc(O)c2)c2c(N)ncnc21", "growth": "-87.2% (active)"},
      {"smiles": "COc1cc2c(=O)n(CCCn3ccnc3)c3c4cc5c(cc4ccc3c2cc1OC)OCO5", "growth": "-27% (active)"},
      {"smiles": "O=C(/C=C/C12c3ccccc3C(c3ccccc31)C1C(=O)N(c3ccccc3)C(=O)C12)c1ccccc1", "note": "(stereo not drawn)", "growth": "-72.8% (active)"},
      {"smiles": "O=C(CC12CC3CC(CC(C3)C1)C2)NCCOCCOCCOCCNC(=O)c1cc2c(o1)C(=O)c1ccccc1C2=O", "growth": "-51.3% (active)"},
      {"smiles": "O=C1Nc2ccccc2/C1=N/N=C/c1ccc(OC2OC(CO)C(O)C(O)C2O)cc1", "note": "(stereo not drawn)", "growth": "114%"},
      {"smiles": "CC(=[N-])N1CCC[C@@H](Nc2c3ccccc3nc3ccccc23)C1.[Cl][Pt].[NH-]CCC[NH-]", "growth": "-24.3% (active)"},
      {"smiles": "O=C1Nc2ccccc2/C1=N/N=C/c1c[nH]c2ccccc12", "growth": "57.5%"},
      {"smiles": "CNC1(C#N)CCN(Cc2ccccc2)CC1", "growth": "99.1%"},
      {"smiles": "COc1cc2c(cc1OC)-c1ccc3cc4c(cc3c1N(CCCn1ccnc1)C2)OCO4", "growth": "57.8%"},
      {"smiles": "NC(=O)c1c(NC(=O)c2ccccn2)sc2c1CCC(=O)C2", "growth": "21.5%"},
      {"smiles": "NC(N)=N/N=C/c1ccc(Br)cc1", "growth": "70.8%"},
      {"smiles": "CCNCCNc1cc(C2CCCC2)c(C#N)c2nc3ccccc3n12", "growth": "-32.4% (active)"},
      {"smiles": "CS(=O)(=O)c1ccc(-c2[nH]c3ccc(F)cc3c2/C=N/O)cc1", "growth": "104%"},
      {"smiles": "N=C(N)c1ccc(-c2ccc(-c3ccc(Cl)cc3Cl)o2)cc1", "growth": "32.1%"},
      {"smiles": "CC(=O)C(C(C)=O)c1nc2sc3cc(Cl)ccc3n2c(=N)c1C#N", "growth": "109%"},
      {"smiles": "Cc1ccc(/C=C(\\C#N)n2nnc3cc(Cl)c(Cl)cc32)cc1", "growth": "-33.5% (active)"},
      {"smiles": "O=S(=O)(NCCNc1cc(-c2c(-c3cccc(O)c3)nc3sccn23)ccn1)c1ccc(Br)cc1", "growth": "60%"},
      {"smiles": "COc1ccc(/C(C)=N/NS(=O)(=O)c2ccc(C)cc2)cc1OC", "growth": "115%"},
      {"smiles": "C=C(Cl)COC(=O)C(C)(C)O", "growth": "111%"},
      {"smiles": "CCc1c(C(=O)N[C@@H]2c3cc(Cl)ccc3CC[C@@H]2O)[nH]c(C)c1C(C)=O", "growth": "92.3%"},
      {"smiles": "COc1cc2nc(Nc3ccc(F)cc3)nc(N)c2cc1OC", "growth": "54.5%"},
      {"smiles": "c1ccc2c(c1)nc(-n1ccnc1)c1nc3ccccc3n12", "growth": "64.9%"},
      {"smiles": "COC(=O)/C(=C\\c1ccc(OC)cc1)C(=O)N1c2ccccc2Sc2ccccc21", "growth": "47.7%"},
      {"smiles": "CN1CCN(c2ccc(Nc3ncc(Cl)c(NC[C@@H]4CCCO4)n3)cc2)CC1", "growth": "-31.7% (active)"},
      {"smiles": "O=C(NC1CCOCC1)c1ccc2c(c1)CN(c1ncc(Cc3cccc(-n4cccn4)c3)s1)CC2", "growth": "73.7%"},
      {"smiles": "[2H]c1nc(Nc2ncc(F)c(-c3cc(F)c4nc(C)n(C(C)C)c4c3)n2)c([2H])c([2H])c1CN1CCN(C([2H])([2H])C([2H])([2H])[2H])CC1", "growth": "1.53% (active)"},
      {"smiles": "COc1ccc(C2CC(c3cnccn3)=NN2)cc1OC", "note": "(stereo not drawn)", "growth": "100%"}
    ]},
    {"tested_on": "SF-268 CNS", "assay": "NCI-60 one-dose screen, 48 h (100 = growth as untreated, 0 = no growth, -100 = all killed)", "conditions": "10 µM unless noted", "values": [
      {"smiles": "CC(c1ccc(-n2cccn2)cc1)c1cnc(N2CCc3ccc(C(N)=O)cc3C2)s1", "note": "(stereo not drawn)", "growth": "86%"},
      {"smiles": "COc1cc2c(cc1OC)-c1ccc3cc4c(cc3c1N(CCCN1CCCCC1)C2)OCO4", "growth": "44.8%"},
      {"smiles": "C[C@@H](C[C@H](CCOCc1cccnc1)c1ccccc1)c1cc2ccccc2o1", "growth": "89.3%"},
      {"smiles": "N#Cc1c(N)n2c(nc1=Nc1ccc([N+](=O)[O-])cc1)sc1cc(Cl)ccc12", "growth": "95.4%"},
      {"smiles": "C=C1C(=O)O[C@H]2[C@H]1CC/C(C(=O)NCCCCCCCCNC(=O)/C1=C/CC[C@@]3(C)O[C@H]3[C@H]3OC(=O)C(=C)[C@@H]3CC1)=C\\CC[C@@]1(C)O[C@@H]21", "growth": "91.8%"},
      {"smiles": "O=C(NCCOCCOCCOCCNC(=O)c1cc2c(o1)C(=O)c1ccccc1C2=O)NC12CC3CC(CC(C3)C1)C2", "growth": "-5.16% (active)"},
      {"smiles": "CCOc1ccc2nc(-c3cccc(OCC(=O)NC(C)C)c3)nc(Nc3ccc(-c4cn[nH]c4)cc3)c2c1", "growth": "12.6%"},
      {"smiles": "CSc1ncc(C)c(Nc2ccc(Cl)cc2)n1", "growth": "99.9%"},
      {"smiles": "O=C1CCC(N2C(=O)c3cccc(NCCCC4CCN(CCNC(=O)c5cc6c(o5)C(=O)c5ccccc5C6=O)CC4)c3C2=O)C(=O)N1", "note": "(stereo not drawn)", "growth": "-32.7% (active)"},
      {"smiles": "CCOC(=O)C1C(=O)C=C(c2cnccn2)CC1c1ccc(OC)c(OC)c1", "note": "(stereo not drawn)", "growth": "102%"},
      {"smiles": "OC(CBr)c1ccnc2ccccc12", "note": "(stereo not drawn)", "growth": "100%"},
      {"smiles": "O=C1N(c2ccccc2)C(=S)N[C@]12[C@H](c1ccccc1)C1CCCN1[C@]21C(=O)NC2C=CC(Cl)=C[C@H]21", "note": "(stereo partly drawn)", "growth": "101%"},
      {"smiles": "CC(C)n1nc(C#Cc2cccc(O)c2)c2c(N)ncnc21", "growth": "-49.4% (active)"},
      {"smiles": "COc1cc2c(=O)n(CCCn3ccnc3)c3c4cc5c(cc4ccc3c2cc1OC)OCO5", "growth": "29%"},
      {"smiles": "O=C(/C=C/C12c3ccccc3C(c3ccccc31)C1C(=O)N(c3ccccc3)C(=O)C12)c1ccccc1", "note": "(stereo not drawn)", "growth": "35.9%"},
      {"smiles": "O=C(CC12CC3CC(CC(C3)C1)C2)NCCOCCOCCOCCNC(=O)c1cc2c(o1)C(=O)c1ccccc1C2=O", "growth": "-3.17% (active)"},
      {"smiles": "O=C1Nc2ccccc2/C1=N/N=C/c1ccc(OC2OC(CO)C(O)C(O)C2O)cc1", "note": "(stereo not drawn)", "growth": "102%"},
      {"smiles": "CC(=[N-])N1CCC[C@@H](Nc2c3ccccc3nc3ccccc23)C1.[Cl][Pt].[NH-]CCC[NH-]", "growth": "62.3%"},
      {"smiles": "O=C1Nc2ccccc2/C1=N/N=C/c1c[nH]c2ccccc12", "growth": "65.1%"},
      {"smiles": "CNC1(C#N)CCN(Cc2ccccc2)CC1", "growth": "100%"},
      {"smiles": "COc1cc2c(cc1OC)-c1ccc3cc4c(cc3c1N(CCCn1ccnc1)C2)OCO4", "growth": "34.4%"},
      {"smiles": "NC(=O)c1c(NC(=O)c2ccccn2)sc2c1CCC(=O)C2", "growth": "21%"},
      {"smiles": "NC(N)=N/N=C/c1ccc(Br)cc1", "growth": "62%"},
      {"smiles": "CCNCCNc1cc(C2CCCC2)c(C#N)c2nc3ccccc3n12", "growth": "22.1%"},
      {"smiles": "CS(=O)(=O)c1ccc(-c2[nH]c3ccc(F)cc3c2/C=N/O)cc1", "growth": "93%"},
      {"smiles": "N=C(N)c1ccc(-c2ccc(-c3ccc(Cl)cc3Cl)o2)cc1", "growth": "47.3%"},
      {"smiles": "CC(=O)C(C(C)=O)c1nc2sc3cc(Cl)ccc3n2c(=N)c1C#N", "growth": "77.7%"},
      {"smiles": "Cc1ccc(/C=C(\\C#N)n2nnc3cc(Cl)c(Cl)cc32)cc1", "growth": "12%"},
      {"smiles": "O=S(=O)(NCCNc1cc(-c2c(-c3cccc(O)c3)nc3sccn23)ccn1)c1ccc(Br)cc1", "growth": "41.3%"},
      {"smiles": "COc1ccc(/C(C)=N/NS(=O)(=O)c2ccc(C)cc2)cc1OC", "growth": "106%"},
      {"smiles": "C=C(Cl)COC(=O)C(C)(C)O", "growth": "101%"},
      {"smiles": "CCc1c(C(=O)N[C@@H]2c3cc(Cl)ccc3CC[C@@H]2O)[nH]c(C)c1C(C)=O", "growth": "73.2%"},
      {"smiles": "COc1cc2nc(Nc3ccc(F)cc3)nc(N)c2cc1OC", "growth": "90%"},
      {"smiles": "c1ccc2c(c1)nc(-n1ccnc1)c1nc3ccccc3n12", "growth": "37.9%"},
      {"smiles": "COC(=O)/C(=C\\c1ccc(OC)cc1)C(=O)N1c2ccccc2Sc2ccccc21", "growth": "54.6%"},
      {"smiles": "CN1CCN(c2ccc(Nc3ncc(Cl)c(NC[C@@H]4CCCO4)n3)cc2)CC1", "growth": "24.6%"},
      {"smiles": "O=C(NC1CCOCC1)c1ccc2c(c1)CN(c1ncc(Cc3cccc(-n4cccn4)c3)s1)CC2", "growth": "80.4%"},
      {"smiles": "[2H]c1nc(Nc2ncc(F)c(-c3cc(F)c4nc(C)n(C(C)C)c4c3)n2)c([2H])c([2H])c1CN1CCN(C([2H])([2H])C([2H])([2H])[2H])CC1", "growth": "64.5%"},
      {"smiles": "COc1ccc(C2CC(c3cnccn3)=NN2)cc1OC", "note": "(stereo not drawn)", "growth": "103%"}
    ]}
  ]
}
